From PubChem BioAssay (NCI)
This is part of a sample that, as a whole, favours compounds with a hit. Of some 79,000 tested, about 15% had one in any assay. A number with no mark means an inactive call. Activity calls are given as the source filed them. Cut-off read from the data, not from the text of the source: active = growth inhibition above about 70%; inactive = the rest.

Assays:
[1] = NCI Yeast Anticancer Drug Screen. Data for the rad50 strain (AID 155);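 note: 0% = growth of vehicle-only cultures of the same strain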; details: S. cerevisiae rad50 strain growth inhibition, hits give high values
Method in brief: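 Compounds were tested on a yeast strain with an engineered DNA damage repair alteration; the reported value is growth inhibition normalised to vehicle treatment.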

[2] = NCI Yeast Anticancer Drug Screen. Data for the mec2-1 strain (AID 157); details: S. cerevisiae mec2-1 strain, hits give high values
Method in brief: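 Strain: mec2-1 (DNA repair/cell cycle alteration). Compound exposure, then growth measured; inhibition expressed relative to vehicle.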

[3] = NCI Yeast Anticancer Drug Screen. Data for the sgs1 mgt1 strain (AID 161);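 note: 0% = growth of cultures given vehicle only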; details: S. cerevisiae sgs1 mgt1 strain, hits give high values
Method in brief: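 Test agents were incubated with a DNA-repair-mutant yeast strain. Growth was then read and compared against vehicle-treated controls.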

[4] = NCI Yeast Anticancer Drug Screen. Data for the cln2 rad14 strain (AID 165);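 note: 0% = growth equal to vehicle treated cultures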; details: S. cerevisiae cln2 rad14 strain, hits give high values
Method in brief: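 Compounds are applied to the cln2 rad14 yeast strain, and growth is then compared with that of vehicle-treated cultures to give inhibition.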

[5] = NCI Yeast Anticancer Drug Screen. Data for the bub3 strain (AID 167); details: S. cerevisiae bub3 mutant strain, hits give high values
Method in brief: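 Growth of a checkpoint-deficient yeast mutant is measured after compound exposure. Values represent inhibition relative to vehicle.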

[6] = NCI Yeast Anticancer Drug Screen. Data for the mlh1 rad18 strain (AID 175); details: S. cerevisiae mlh1 rad18 strain growth inhibition, hits give high values
Method in brief: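 Read-out is yeast growth inhibition, calculated against vehicle-only controls. The compound was applied to a strain engineered with DNA damage repair alterations.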

[7] = at 5.0 µM (retest, dose inferred, filed as 0.5)
[8] = at 50.0 µM (retest, dose inferred, filed as 5.0)

Row | Structure (SMILES) | growth inhibition [1, 7] | growth inhibition [1, 8] | growth inhibition ([1]; at 50.0 µM) | growth inhibition [2, 7] | growth inhibition [2, 8] | growth inhibition ([2]; at 50.0 µM) | growth inhibition [3, 7] | growth inhibition [3, 8] | growth inhibition ([3]; at 50.0 µM) | growth inhibition [4, 7] | growth inhibition [4, 8] | growth inhibition ([4]; at 50.0 µM) | growth inhibition [5, 7] | growth inhibition [5, 8] | growth inhibition ([5]; at 50.0 µM) | growth inhibition [6, 7] | growth inhibition [6, 8] | growth inhibition ([6]; at 50.0 µM)
1 | Nc1nc(-c2ccccc2)c(-c2ccccc2)c(-c2nc(N)nc(-c3ccccc3)c2-c2ccccc2)n1 | 7% | -3% | -4% | 6% | 16% | -6% | -1% | 0% | -16.9% | 21% | 12% | 2.45% | -1% | -9% | -17.1% | -12% | -16% | 7.8%
2 | Cn1c(-c2ccc(/C=N/NC(N)=NCCCCCCN=C(N)N/N=C/c3ccc(-c4c[n+]5ccccc5n4C)cc3)cc2)c[n+]2ccccc12 | 97% (active) | 98% (active) | 98.2% (active) | 97% (active) | 98% (active) | 96.8% (active) | 97% (active) | 98% (active) | 97.2% (active) | 95% (active) | 98% (active) | 89.3% (active) | 97% (active) | 99% (active) | 97.3% (active) | 97% (active) | 98% (active) | 97.7% (active)
3 | CC(=O)c1cc(-c2ccc(C)cc2)nc2c(C)cc(C)cc12 | 5% | 15% | 32.9% | 5% | 33% | 60.5% | 6% | 32% | -9.2% | 1% | 41% | 76.8% (active) | 10% | 40% | 95.2% (active) | 27% | 41% | 94.2% (active)
4 | Clc1ccc2c(NCCCCCCNc3ccnc4cc(Cl)ccc34)ccnc2c1 | 2% | 90% (active) | 65.9% | -3% | 98% (active) | 92.4% (active) | -10% | 95% (active) | 87.5% (active) | -2% | 75% (active) | 72.4% (active) | -11% | 92% (active) | 81.1% (active) | 12% | 97% (active) | 95.8% (active)
5 | CCc1nc(N)nc(N)c1-c1ccc(NCCN)c([N+](=O)[O-])c1 | -20% | -26% | 98.7% (active) | -3% | 5% | 98.7% (active) | -28% | -22% | 98.8% (active) | -7% | -34% | 98.5% (active) | – | – | – | -31% | -40% | 98.9% (active)
6 | CC(C)(c1ccccc1)c1ccc2[nH]c(C(C)(C)c3ccccc3)c(CC(=O)O)c2c1 | 2% | 93% (active) | 93.7% (active) | 10% | 80% (active) | 69.5% | 10% | 96% (active) | 85.7% (active) | 0% | 95% (active) | 96% (active) | -3% | 96% (active) | 94.8% (active) | 17% | 96% (active) | 96% (active)
7 | O=C(Nc1ccc(S(=O)(=O)NC2CCCCC2)cc1)OCc1ccccc1 | 91% (active) | 17% | 57% | 99% (active) | 26% | 9.85% | 100% (active) | 12% | 73% (active) | 28% | -10% | 30.7% | 99% (active) | 43% | 28.4% | 91% (active) | 30% | 54.6%
8 | Cc1ccc2c(c1)C(=O)N(CC[P+](c1ccccc1)(c1ccccc1)c1ccccc1)C2=O | 81% (active) | 89% (active) | 61.8% | 63% | 85% (active) | 63.8% | 74% (active) | 91% (active) | 66.8% | 65% | 79% (active) | 36% | – | – | – | 71% (active) | 82% (active) | 62.3%
9 | CCOP(=O)(OCC)/C(=C\NC(=S)N=Nc1c(O)[nH]c2ccccc12)C(=O)OC | 29% | 81% (active) | 19.6% | 4% | 89% (active) | 11.2% | 6% | 83% (active) | 7.85% | 2% | 67% | 46.1% | -8% | 62% | 13.8% | 5% | 84% (active) | 14.6%
10 | CC(C)OC(=O)c1cc([N+](=O)[O-])cc([N+](=O)[O-])c1Sc1ncnc2nc[nH]c12 | 49% | 54% | 14.2% | 11% | 49% | 15.5% | 44% | 83% (active) | 20.9% | 44% | 57% | 65.8% | 45% | 79% (active) | 24.7% | 35% | 42% | 66.8%
11 | CCCCCCCCCCCC1=NCCN1CCNCCCC | 6% | 75% (active) | 36.6% | 5% | 90% (active) | 98.7% (active) | 6% | 96% (active) | 44.2% | 9% | 66% | 97.3% (active) | 4% | 79% (active) | 98.4% (active) | 11% | 92% (active) | 98.8% (active)
12 | OC(Cc1ccccc1)(c1ccccc1)C(O)(Cc1ccccc1)c1ccccc1 (stereo unspecified) | 30% | 79% (active) | 85.2% (active) | 20% | 54% | 78.5% (active) | 0% | 52% | 78.4% (active) | 13% | 53% | 85.7% (active) | 15% | 61% | 74.5% (active) | 26% | 76% (active) | 87.2% (active)
13 | O=C(/C=C\c1cc(Br)ccc1O)/C=C/c1cc(Br)ccc1O | 58% | 90% (active) | 76.8% (active) | 95% (active) | 91% (active) | 75.8% (active) | 80% (active) | 91% (active) | 73.3% (active) | 36% | 88% (active) | 36.4% | 95% (active) | 91% (active) | 89% (active) | 48% | 86% (active) | 75% (active)
14 | COc1ccc([N+](=O)[O-])cc1[I+]c1cc([N+](=O)[O-])ccc1OC | 19% | 95% (active) | 93.2% (active) | 58% | 89% (active) | 76.3% (active) | 49% | 95% (active) | 92.2% (active) | 16% | 86% (active) | 94.2% (active) | 9% | 85% (active) | 90.8% (active) | 57% | 98% (active) | 95.7% (active)
15 | Cc1c(C)n(-c2ccccc2)c2nc(S(C)(=O)=O)nc(S(C)(=O)=O)c12 | 1% | 98% (active) | 71.2% (active) | 8% | 98% (active) | 79.3% (active) | -15% | 95% (active) | 86.3% (active) | 40% | 97% (active) | 86.4% (active) | 0% | 98% (active) | 85% (active) | 31% | 86% (active) | 87.2% (active)
16 | COCCCNC(=S)N/N=C/c1cc(Cl)cc(Cl)c1O | 21% | 75% (active) | 92.5% (active) | 15% | 81% (active) | 89.3% (active) | 27% | 94% (active) | 93.6% (active) | 10% | 77% (active) | 48.7% | 4% | 83% (active) | 80.7% (active) | 13% | 93% (active) | 85.2% (active)
17 | O=C(O)C(c1ccc(Cl)cc1)c1ccc(Cl)cc1 | 10% | 98% (active) | 95.3% (active) | 9% | 98% (active) | 95.5% (active) | 7% | 99% (active) | 91.9% (active) | 6% | 97% (active) | 92.5% (active) | 9% | 99% (active) | 97.4% (active) | 13% | 96% (active) | 95.8% (active)
18 | Cc1c(Cl)cccc1N=NC(=O)NNc1cccc(Cl)c1C | 1% | 96% (active) | 85.4% (active) | 29% | 96% (active) | 82.1% (active) | -1% | 97% (active) | 74.5% (active) | 29% | 97% (active) | 80.5% (active) | -12% | 97% (active) | 83.3% (active) | 1% | 98% (active) | 81.5% (active)
19 | O=C(NNC(=O)c1cccc(C(=O)NNC(=O)c2ccc(Cl)c(Cl)c2)n1)c1ccc(Cl)c(Cl)c1 | 35% | 64% | 44.5% | 37% | 66% | 45.8% | 47% | 62% | 52.7% | 54% | 76% (active) | 81.4% (active) | 61% | 80% (active) | 70.2% (active) | 49% | 71% (active) | 51.4%
